# From publication PMC8384837, “Expanding the binding specificity for RNA recognition by a PUF domain”
# Substitutions are numbered along the chain they refer to.
# Assays:
# Experiment in all cases: yeast three-hybrid, YBZ-1, SC-Leu-His + 0.5 mM 3-AT, 4 days
# Conditions in all cases: tags: N-Gal4 AD-HA kept; label: inside an RPR1-promoter hybrid RNA with tandem MS2 sites; ssRNA
# PUM1 PUF domain R3-RPS = PUM1 PUF domain R3-RPS (Homo sapiens, UniProt Q14671 828-1176, C935R;R936P;Q939S)
# In short: (§1)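 Pumilio-1 PUF domain libraries, randomized (NNK) at the three base-contacting residues of each repeat, were co-expressed with matching RNA elements from a centromeric plasmid in strain YBZ-1 (LexA–MS2 coat fusion, HIS3 reporter). Transformants were plated on SC-Leu (input) and SC-Leu-His + 0.5 mM 3-AT (selection) for four days, and repeat regions were PCR-amplified and Illumina-sequenced. The interaction score is the log2 change in variant frequency from input to selection, with pseudocount 1 where absent.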
# PUM1 PUF domain R8-KFH = PUM1 PUF domain R8-KFH (Homo sapiens, UniProt Q14671 828-1176, N1122K;Y1123F;Q1126H)
# In short: as §1
# PUM1 PUF domain R8-KWW = PUM1 PUF domain R8-KWW (Homo sapiens, UniProt Q14671 828-1176, N1122K;Y1123W;Q1126W)
# In short: as §1
# PUM1 PUF domain R5-GKD = PUM1 PUF domain R5-GKD (Homo sapiens, UniProt Q14671 828-1176, C1007G;R1008K;Q1011D)
# In short: as §1
# PUM1 PUF domain R5-GCR = PUM1 PUF domain R5-GCR (Homo sapiens, UniProt Q14671 828-1176, C1007G;R1008C;Q1011R)
# In short: as §1
# PUM1 PUF domain R6-NRQ = target: T1, PUM1 PUF domain R6-NRQ (Homo sapiens, UniProt Q14671 828-1176, Y1044R)
# T1 sequence: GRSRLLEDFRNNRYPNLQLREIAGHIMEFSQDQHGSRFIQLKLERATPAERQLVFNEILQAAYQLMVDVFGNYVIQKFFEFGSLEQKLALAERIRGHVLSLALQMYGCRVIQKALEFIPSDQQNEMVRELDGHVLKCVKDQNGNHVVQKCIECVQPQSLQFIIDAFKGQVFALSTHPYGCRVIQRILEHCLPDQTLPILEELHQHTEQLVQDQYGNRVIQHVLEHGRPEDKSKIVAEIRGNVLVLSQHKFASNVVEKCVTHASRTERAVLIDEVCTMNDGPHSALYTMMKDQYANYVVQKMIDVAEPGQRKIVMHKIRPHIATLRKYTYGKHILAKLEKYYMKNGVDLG
# In short: as §1
# PUM1 PUF domain R6-FYR = target: T2, PUM1 PUF domain R6-FYR (Homo sapiens, UniProt Q14671 828-1176, N1043F;Q1047R)
# T2 sequence: T1 sequence with N216F, R217Y, Q220R
# In short: as §1
# PUM1 PUF domain R3-LYQ = PUM1 PUF domain R3-LYQ (Homo sapiens, UniProt Q14671 828-1176, C935L;R936Y)
# In short: as §1
# PUM1 PUF domain R4-SCM = PUM1 PUF domain R4-SCM (Homo sapiens, UniProt Q14671 828-1176, N971S;H972C;Q975M)
# In short: as §1
# PUM1 PUF domain R2-GFD = PUM1 PUF domain R2-GFD (Homo sapiens, UniProt Q14671 828-1176, N899G;Y900F;Q903D)
# In short: as §1
sequence,measurement,setting,value
GGCUAGAACUAGUGGAUCCCCCGGCGCCCGGCGGCUCGAGCCCGGGUAAGUGUAAUUAGUCUGCAUGCCGCCGGGCGCCAUGCCUGCAGGUCGACUCUAGAAAACAUG,binding signal,PUM1 PUF domain R3-RPS,3.4 log2 enrichment (interaction score)
GGCUAGAACUAGUGGAUCCCCCGGCGCCCGGCGGCUCGAGCCCGGGUAAGCGUAAAUAGUCUGCAUGCCGCCGGGCGCCAUGCCUGCAGGUCGACUCUAGAAAACAUG,binding signal,PUM1 PUF domain R8-KFH,3.24 log2 enrichment (interaction score)
same,binding signal,PUM1 PUF domain R8-KWW,5.85 log2 enrichment (interaction score)
GGCUAGAACUAGUGGAUCCCCCGGCGCCCGGCGGCUCGAGCCCGGGUAAGUGUCAAUAGUCUGCAUGCCGCCGGGCGCCAUGCCUGCAGGUCGACUCUAGAAAACAUG,binding signal,PUM1 PUF domain R5-GKD,2.2 log2 enrichment (interaction score)
same,binding signal,PUM1 PUF domain R5-GCR,5.08 log2 enrichment (interaction score)
GGCUAGAACUAGUGGAUCCCCCGGCGCCCGGCGGCUCGAGCCCGGGUAAGUGUAAAUAGUCUGCAUGCCGCCGGGCGCCAUGCCUGCAGGUCGACUCUAGAAAACAUG,binding signal,PUM1 PUF domain R6-NRQ,7.58 log2 enrichment (interaction score)
same,binding signal,PUM1 PUF domain R8-KFH,2.89 log2 enrichment (interaction score)
same,binding signal,PUM1 PUF domain R6-FYR,4.96 log2 enrichment (interaction score)
same,binding signal,PUM1 PUF domain R3-LYQ,3.33 log2 enrichment (interaction score)
same,binding signal,PUM1 PUF domain R4-SCM,2.65 log2 enrichment (interaction score)
same,binding signal,PUM1 PUF domain R3-RPS,0.42 log2 enrichment (interaction score)
same,binding signal,PUM1 PUF domain R8-KWW,3.43 log2 enrichment (interaction score)
GGCUAGAACUAGUGGAUCCCCCGGCGCCCGGCGGCUCGAGCCCGGGUAAGUGUACAUAGUCUGCAUGCCGCCGGGCGCCAUGCCUGCAGGUCGACUCUAGAAAACAUG,binding signal,PUM1 PUF domain R4-SCM,3.79 log2 enrichment (interaction score)
GGCUAGAACUAGUGGAUCCCCCGGCGCCCGGCGGCUCGAGCCCGGGUAAGUGUAAAGAGUCUGCAUGCCGCCGGGCGCCAUGCCUGCAGGUCGACUCUAGAAAACAUG,binding signal,PUM1 PUF domain R2-GFD,4.7 log2 enrichment (interaction score)
GGCUAGAACUAGUGGAUCCCCCGGCGCCCGGCGGCUCGAGCCCGGGUAAGUGUUAAUAGUCUGCAUGCCGCCGGGCGCCAUGCCUGCAGGUCGACUCUAGAAAACAUG,binding signal,PUM1 PUF domain R5-GKD,3.71 log2 enrichment (interaction score)
same,binding signal,PUM1 PUF domain R5-GCR,3.22 log2 enrichment (interaction score)
